Measurements as given in PubChem BioAssay (NCI).
This is part of a sample that, as a whole, favours compounds with a hit. Of some 83,000 tested, about 20% had one in any assay.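 Values shown are percent growth following 48 h exposure of cells in 96-well plates to a single concentration of compound; below 10 was considered active.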 Unmarked numbers belong to inactive results. Activity calls are given as the source filed them.

Experiments:
Assay in all cases: NCI-60 one-dose screen, 48 h (100 = growth as untreated, 0 = no growth, -100 = all killed)
Conditions in all cases: 10 µM unless noted
HCT-15 colon = tested on: HCT-15 colon
HT29 colon = tested on: HT29 colon
SNB-75 CNS = tested on: SNB-75 CNS
SNB-19 CNS = tested on: SNB-19 CNS
U251 CNS = tested on: U251 CNS
PC-3 prostate = tested on: PC-3 prostate
SK-MEL-5 melanoma = tested on: SK-MEL-5 melanoma
UACC-62 melanoma = tested on: UACC-62 melanoma
LOX IMVI melanoma = tested on: LOX IMVI melanoma
SK-MEL-28 melanoma = tested on: SK-MEL-28 melanoma
SK-MEL-2 melanoma = tested on: SK-MEL-2 melanoma
EKVX NSCLC = tested on: EKVX NSCLC
SN12C renal = tested on: SN12C renal
UO-31 renal = tested on: UO-31 renal
TK-10 renal = tested on: TK-10 renal
ACHN renal = tested on: ACHN renal
CAKI-1 renal = tested on: CAKI-1 renal
A498 renal = tested on: A498 renal
CCRF-CEM leukemia = tested on: CCRF-CEM leukemia
MOLT-4 leukemia = tested on: MOLT-4 leukemia

| SMILES | growth (HCT-15 colon) | growth (HT29 colon) | growth (SNB-75 CNS) | growth (SNB-19 CNS) | growth (U251 CNS) | growth (PC-3 prostate) | growth (SK-MEL-5 melanoma) | growth (UACC-62 melanoma) | growth (LOX IMVI melanoma) | growth (SK-MEL-28 melanoma) | growth (SK-MEL-2 melanoma) | growth (EKVX NSCLC) | growth (SN12C renal) | growth (UO-31 renal) | growth (TK-10 renal) | growth (ACHN renal) | growth (CAKI-1 renal) | growth (A498 renal) | growth (CCRF-CEM leukemia) | growth (MOLT-4 leukemia) |
| --- | --- | --- | --- | --- | --- | --- | --- | --- | --- | --- | --- | --- | --- | --- | --- | --- | --- | --- | --- | --- |
| c1n[nH]cc1-c1nc2ccc3[nH]ncc3c2c2c1CCCC2 | 12.7% | 24% | 7.62% (active) | 23.1% | 30.1% | 23.1% | 16.1% | -0.281% (active) | 18.8% | 18.3% | -20.7% (active) | 42.1% | 15.1% | 11.9% | 15.1% | 10.8% | 0.509% (active) | -14.2% (active) | 28.1% | 24.6% |
| O=C1[C@H]2Cc3c([nH]c4ccccc34)[C@@H](c3ccc(Br)cc3)N2C(=O)CN1C1CCN(CC2CCCCC2)CC1 | -91.2% (active) | -71.1% (active) | -1.64% (active) | 4.34% (active) | -90.8% (active) | -52.3% (active) | -99.8% (active) | 42.3% | -87.1% (active) | -95.5% (active) | 16.7% | -79.2% (active) | -96.9% (active) | 12.3% | -85.2% (active) | -95.1% (active) | -32.9% (active) | -15.4% (active) | -27.9% (active) | -43.5% (active) |
| CC(Nc1c(C#N)cnc2ccc(-c3cnc(N)nc3)cc12)c1ccccc1 (stereo not given) | 9.92% (active) | 17.4% | 18.9% | 20.4% | 21% | 10.8% | -67.3% (active) | 3.27% (active) | 4.6% (active) | 17.9% | 2.77% (active) | 0.82% (active) | 14.7% | 7.41% (active) | -20.7% (active) | 14.6% | 1.74% (active) | -38.6% (active) | 19.1% | 2.96% (active) |
| COC(=O)c1ccc(NC2=C/C(=N/S(=O)(=O)c3ccc(C(=O)O)cc3)c3ccccc3C2=O)cc1 | 61.7% | 112% | 172% | 88.6% | 2.7% (active) | 16.6% | -35.6% (active) | -24.1% (active) | -65% (active) | -32.6% (active) | 4.1% (active) | 88.3% | -71.3% (active) | -1.04% (active) | 156% | -11.2% (active) | 20.4% | 119% | 4.48% (active) | -15% (active) |
| CC1(C)CC[C@]23CC[C@]4(C)[C@H](CC[C@@H]5[C@@]6(C)CCCN(CO)C(C)(C)[C@@H]6CC[C@]54C)[C@H]2[C@H]1OC3 | 7.34% (active) | 21% | 112% | 56.6% | 32.5% | 73.6% | 100% | 101% | -80.9% (active) | 103% | 98.4% | 90.9% | 89.6% | 76.7% | 129% | 96.7% | 62.1% | 107% | 58.5% | 35.4% |
| CNc1ncc2cc(-c3ccc(-c4ncccc4F)cc3Cl)c(=O)n(CC3OCC(N)CO3)c2n1 (stereo not given) | 87.5% | 48.1% | 24% | 69% | 51.8% | 81.9% | 82.6% | 78.6% | 32.3% | 92.9% | 93.5% | 57.6% | 59.8% | -12.3% (active) | 13.1% | 40.9% | 0.298% (active) | 6.43% (active) | 78.1% | 57.8% |
| CC(=O)N1N=C(c2cccc(-n3cccc3)c2)CC1c1cccc(F)c1 (stereo not given) | 92.8% | 100% | 104% | 88.5% | 93.4% | 84.9% | 98.7% | 81% | 95.5% | 103% | 103% | 95.7% | 97.1% | 75.4% | 123% | 101% | 86.5% | 101% | 94.4% | 90.3% |
| CCOC(=O)c1c(NC(=O)c2ccccc2C(F)(F)F)sc2c1CCC(=O)C2 | 10.5% | 75.4% | 65.4% | 18.6% | 17.5% | 14.6% | -50.3% (active) | 13% | 3.5% (active) | 80.1% | 91.2% | 32.2% | 25.8% | -1.08% (active) | 91.1% | 6.88% (active) | 21.1% | 85.2% | 10.3% | 94.2% |
